Results: PubChem BioAssay AID463195 (Sanford-Burnham Center for Chemical Genomics, 2010)
The campaign covered roughly 330,000 compounds. About 4,600 (1.4%) were called active. Shown is part of a subset that was picked to be rich in actives. Unmarked numbers belong to inactive results.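 Rule for the calls: active = inhibition of 40% or more at the single tested concentration; inactive = the rest.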

Assay: growth inhibitors of isogenic TIM10 control yeast, primary screen, counter-screen for tim10-1 yeast inhibitor project, luminescence, uHTS (AID 463195);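 note: wild-type TIM10 isogenic control strain grown at permissive 25 °C; 0% = DMSO yeast wells and 100% = minimal medium wells without yeast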
Conditions: S. cerevisiae TIM10 strain growth, BacTiter-Glo luminescence, 24 h; at 10 µM; stronger effect = higher value

SMILES	inhibition
CN(/N=C/c1ccccc1)C(=S)c1ccccc1	-6.07%
Cc1cc(C)c(C)c(S(=O)(=O)Nc2ccc(O)cc2)c1C	11.4%
COc1ccc(-c2c(C)cc3oc(=O)cc(-c4ccccc4)c3c2C)cc1C=O	-23.6%
Cc1cc(C(=O)NNC(=O)CCC2CCCCC2)c(C)o1	-5.54%
Cc1cccc(-n2c(SCC(N)=O)nc3c(c2=O)C2(CCCCC2)Cc2ccccc2-3)c1	12.4%
Cc1ccc(N2C(=O)c3ccccc3C2(O)c2ncc[nH]2)cc1 (centres undefined)	1.61%
CCOC(=O)CNC(=O)CSc1nc2cccnc2n1CC	7.72%
O=C(NCc1ccccc1)c1ccc(CNc2c(N3CCCC3)c(=O)c2=O)cc1	2.83%
O=C(Nc1nnc(SCc2c(Cl)cccc2Cl)s1)c1cccc([N+](=O)[O-])c1	-29.2%
CC(=O)Cc1nsc(NC(=O)c2ccc(COc3ccc(C)cc3)o2)n1	20.8%
S=c1[nH]nc2c3c4c(sc3ncn12)CCCC4	29.6%
O=c1oc2ccccc2cc1-c1csc(Nc2ccc(O)cc2)n1	43.9% (active)
CCC(C)(C)NC(=O)CN(C(=O)CCC(=O)Nc1cc(C)ccn1)c1ccc2c(c1)OCCO2	17.4%
COc1cccc(OCC(O)CNC(=O)c2oc3c(C)c(C)ccc3c2C)c1 (centres undefined)	-2.72%
CCOCCCNC(=O)c1cn(CC(C)C)c(=O)c2c1c1ccccc1n2C	3.76%
CCN(CC)S(=O)(=O)c1ccc(N2CCCC2)c(NC(=O)c2ccc([N+](=O)[O-])o2)c1	28.1%
COc1ccc(S(=O)(=O)NCCc2cc3ccc(C)c(C)c3[nH]c2=O)cc1	5.58%
Cc1ccccc1-c1nc(C#N)c(NCc2ccco2)o1	46.8% (active)
O=C(c1ccc(F)cc1)C1CCN(Cc2cn[nH]c2-c2ccccc2)CC1	7.29%
Oc1cccc2ccc(/C=C/c3ccc(Br)s3)nc12	15.2%
O=S(=O)(Nc1cccc(Oc2ccc(Cl)cc2)n1)c1ccc(F)cc1	37.9%
COc1ccc(C(=O)ON=C2c3ccccc3-c3ccccc32)cc1OC	18%
Cc1ccccc1OCC(=O)Nc1ccc2c(c1)ncn2C	2.51%
O=C(Nc1cccc(O)c1)c1ccc(C(=O)c2ccccc2)o1	30.4%

SMILES	inhibition
CN(CC(=O)Nc1cccc(F)c1)C(=O)CC1CCCC1	7.55%
Cc1[nH]c2ccccc2c1C(=O)COC(=O)c1c(-c2ccccc2)noc1C	48.3% (active)
Cc1c(NC(=O)Nc2ccccc2Cl)sc(=S)n1C	2.45%
CCOc1ccccc1/C=c1\sc2nc(-c3ccco3)nn2c1=O	45% (active)
C[C@@H]1C(c2ccc(F)cc2)=NN(c2ccc(Br)cc2)[C@H]1C(=O)N1CCOC1=O	44.2% (active)
COc1cccc(-n2cc3c(c2-c2ccccc2)c(=O)n(C)c(=O)n3C)c1	-0.343%
Cc1cccc(NC(=S)NC23CN4CN(CN(C4)C2)C3)c1	-11.6%
O=C1C2N=NN(CC(=O)N3N=C(c4cccc5ccccc45)CC3c3ccccc3)C2C(=O)N1c1ccccc1 (centres undefined)	22.8%
CC[C@@H]1Cc2cc(O)ccc2C2=C1c1ccc(O)cc1C[C@H]2CC	58.9% (active)
Cc1cc(C(F)(F)F)nc(SCC(=O)Nc2nccs2)n1	2.33%
Cc1ccc(C(=O)N2CC(=O)Nc3ccc(F)cc3C2c2ccc(F)cc2)cc1 (centres undefined)	20.6%
C/C=C/C(=O)OCC(=O)Nc1ccc(F)cc1Cl	-3.48%
O=C(CN1CCN(S(=O)(=O)c2ccc(F)cc2)CC1)NC1CC1	0.605%
O=C(CCNC(=O)c1ccc(Br)cc1)NCCCc1ccccc1	-4.58%
CC1=C(C(=O)Nc2cc(C)ccn2)C(c2cnn(C)c2)C2=C(CC(c3ccccc3)CC2=O)N1 (centres undefined)	6.51%
COc1nc(Oc2ccc(=O)n(C)n2)nc(N(C)C)n1	-5.67%
COc1ccc(OCC(=O)Nc2ccc(NC(=O)c3ccco3)c(C)c2)cc1	-13.8%
CCC1CCC2(CC1)NC(=O)N(CC(=O)Nc1ccc(OC)cc1)C2=O (centres undefined)	-4.33%
O=C1CCN(C(=O)Nc2ccccc2)N1	-12.2%
O=C1[C@@H](c2ccccc2)[C@@H](c2ccccc2)N1c1cccnc1	63.5% (active)
CCCc1[nH]nc2c1C(c1ccc(OC)c(Cn3nc(C)c(Br)c3C)c1)C(C#N)=C(N)O2 (centres undefined)	3.67%
CN(C(=O)c1ccccn1)c1nnc(-c2ccccn2)s1	1.41%
CCCc1nc2c(c(=O)c3ccccc3n2C)c(=O)n1C1CCCCCC1	49.4% (active)
Nc1cccc(S(=O)(=O)Nc2ccc(SC(F)F)cc2)c1	15.6%

SMILES	inhibition
COC(=O)c1cc(=O)n(-c2c(Cl)cc(C(F)(F)F)cc2Cl)[nH]1	-4.96%
COC(=O)CNc1nc(Cl)nc(N2CCC(C)CC2)n1	-3.85%
CCO[C@@H]1OC(C(N)=O)=C[C@H](c2ccc(Br)cc2)[C@H]1CCCO	-4.73%
CC(=O)c1c(Nc2ccccc2)sc(C(=O)c2ccccc2)c1C	-7.77%
CC(=O)c1ccc(NC(=S)NC(=O)CC(C)C)cc1	28.8%
CN1CCN(S(=O)(=O)c2cccc(C(=O)Nc3sccc3C#N)c2)CC1	-3.26%
O=C(NCc1ccccc1)C(c1ccco1)N(C(=O)c1csnn1)c1ccccc1F (centres undefined)	5.22%
CC(C)(C)n1ncc2c(=O)n(Cc3c(Cl)cccc3Br)cnc21	5.55%
CCn1c(CNS(=O)(=O)c2ccc(Cl)cc2)n[nH]c1=S	-9.99%
Oc1ccccc1-c1cc(-c2ccc(Cl)cc2)n[nH]1	53.8% (active)
CC(=O)c1c(C)n([O-])c2ccccc2[n+]1=O	-2.57%
Cc1cccc(-n2c(C)cc(/C=N/NC(N)=S)c2C)c1	-24.1%
O=[N+]([O-])c1ccccc1/C=N/n1c(COc2ccccc2)n[nH]c1=S	17.8%
O=C(c1snnc1-c1ccccc1)N1CCOCC1	15.4%
COc1ccc(C(=O)C[n+]2ccc(N)c(C)c2C)cc1	-13.7%
CC[C@]12c3[nH]c4cc(CCC(=O)N(C)C)ccc4c3CCN1C(=O)[C@@H](CC(=O)NCc1ccco1)C[C@@H]2C(=O)N1CCN(C(=O)c2ccco2)CC1	12.2%
COc1ccc(N2C(=O)NC(NS(=O)(=O)c3ccc(Cl)cc3)(C(F)(F)F)C2=O)cc1 (centres undefined)	5.54%
COc1ccccc1C1=CC(=O)C[C@H](c2ccc(F)cc2)C1	-15.1%
COc1ccc(-c2cc(C)nc3nc(N)nn23)cc1	9.96%
CC(=C/c1ccccc1)/C=N/NC(=O)c1cc(C)oc1C	9.24%
CC(Oc1cccc(NC(=O)c2cccs2)c1)C(=O)c1ccccc1 (centres undefined)	8.87%
CN(C)C(=O)COC(=O)c1cccc(S(=O)(=O)N2CC3(C)CC2CC(C)(C)C3)c1 (centres undefined)	5.89%
O=C(/C=C/Sc1ncn[nH]1)c1ccc(Cl)cc1	73.5% (active)
CC1(C)CCSC(/C=C/c2ccccc2)=N1	59.5% (active)

SMILES	inhibition
COc1ccc2c(CN3CCN(S(=O)(=O)c4cccs4)CC3)cc(=O)oc2c1	52.4% (active)
O=C(CCN1CCc2ccccc2C(O)(c2ccccc2)C1)c1ccc2c(c1)OCCO2 (centres undefined)	47.8% (active)
COC(=O)CN(c1cccc(C(C)=O)c1)S(C)(=O)=O	12.6%
COc1ccc(C(C)(C)C)cc1NC(=O)CCN1C(=O)C2CCCCC2C1=O (centres undefined)	24.4%
COc1cccc(NC(=O)CSc2nccn(-c3ccc4c(c3)OCCO4)c2=O)c1	44.8% (active)
NS(=O)(=O)c1ccc(N=Nc2c(O)[nH]c3ccc(Br)cc23)cc1	-10.2%
CCN(c1ccccc1)S(=O)(=O)c1ccc(N)cc1	8.8%
C=CCNC(=O)COC(=O)CNC(=O)c1cc(Cl)cc([N+](=O)[O-])c1	-0.359%
CCCOCC(O)CC(CC)C(=O)NNC(=S)Nc1ccccc1 (centres undefined)	7.95%
Clc1nc(NC2CCCC2)nc(N2CCOCC2)n1	11.4%
COC(=O)c1c(NC(=O)COc2ccc(Cl)cc2Cl)sc2c1CC(C)(C)NC2(C)C	41.3% (active)
Cc1cc(C)cc(OCC(=O)O/N=C(\N)Cc2ccc([N+](=O)[O-])cc2)c1	18.5%
O=C(Nc1cccnc1Cl)c1cc(-c2ccccc2O)on1	3.29%
Cc1cc2oc(=O)cc(CN3CCN(S(=O)(=O)c4cccs4)CC3)c2cc1C(C)C	-1.14%
O=C(COC(=O)C1CCCCC1)Nc1ccc([N+](=O)[O-])cc1	30.8%
COc1cc(NC(=O)c2cccs2)ccc1NC(=O)c1ccccc1Cl	40.9% (active)
O=C(Nc1ccncc1)Nc1ccc(F)cc1	-4.69%
O=C(Nc1ccnc(-c2ccncc2)n1)c1cccs1	5.09%
Cc1ccc(Nc2nc(CSc3nnc(-c4ccncc4)n3-c3ccccc3C)cs2)cc1	19.6%
O=C1c2ccccc2C(=O)N1CC1c2ccccc2CCN1S(=O)(=O)c1ccccc1 (centres undefined)	40.3% (active)
CC1(C)CC(CCC(=O)Nc2ccccc2Cl)C(=O)O1 (centres undefined)	1.62%
O=C1NC(Nc2nc3ccccc3s2)(C(F)(F)F)C(=O)N1C1CCCCC1 (centres undefined)	52.6% (active)
